# TCR act: activates T cell receptor signaling | 330,000 tested, under 10 active | primary human leukocytes, anti-CD3, IL-2 HTRF, 48 h | Potency, µM (series often up to 9.22 µM), for inactives: at the highest dose activation of IL-2 secretion, most hits filed as activators | AID 504894; active = well fitted activation curve with a large enough effect; inconclusive = small, poorly fitted or top-dose-only effect, or another doubt; inactive = no such curve, though single readings can be large or run the other way; also: % of control where 0% means no effect
#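 IL-2 release read by HTRF sandwich (Eu cryptate donor, d2 acceptor, 665 nm emission) after 48 hr exposure of primary human leukocytes to compound together with anti-CD3 beads in the absence of co-stimulatory signals.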
# gsp antagonist: gsp mutant antagonism; gsp-mutant cells, cAMP HTRF, 30 min; Potency, µM (titrated, usually from 76.9 µM), inactives show at the highest dose activity change, negative = inhibition, hits mostly inhibitors; 340,000 compounds, 0.4% hits; AID 624288; calls by dose curve; cell line not stated here;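 also: intracellular cAMP measured with PDE inhibitor Ro 20-1724 present during compound exposure; potency is read from the fitted curve at half-maximal effect; % is scaled to controls: 0 for no effect and ±100 for the full control effect; nearly all actives have a fitted effect of over 65% in size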
#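 Cells, 2000/well, grown 16–24 h in DMEM 10% FBS with 0.5 mg/ml G418, then compounds plus […] (300 uM addition stock), 30 min at 37C. cAMP read by HTRF (cAMP-d2 and anti-cAMP antibody-K in lysis buffer) after 30 min RT.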
# gsp ag: gsp mutant agonism; gsp mutant cells, cAMP HTRF, 30 min; Potency, µM (highest dose often 76.9 µM), for inactives: top-dose activation (cAMP increase), most hits filed as activators; 340,000 compounds, 0.13% hits; AID 624287; active = well fitted activation curve with a large enough effect; inconclusive = small, poorly fitted or top-dose-only effect, or another doubt; inactive = no such curve, though single readings can be large or run the other way; cell line not stated here;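 also: phosphodiesterase inhibitor Ro 20-1724 added with compounds to block cAMP breakdown; potency is read from the fitted curve at half-maximal effect; nearly all actives have a fitted effect of over 60% in size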
#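 Cells in DMEM/10% FBS with G418 were pretreated with compounds in DMSO plus […] (300 uM stock) for 30 min at 37C. cAMP was measured by HTRF (cAMP-d2 plus anti-cAMP antibody-K) after 30 min at room temperature.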
# Pin1 inh: blocks the human prolyl isomerase Pin1 | Q13526 | Pin1 FP peptide displacement, HiFluor488, 10 min | Potency, µM (titrated, usually from 115 µM), inactives show top-dose activity, negative = inhibition, hits mostly inhibitors | 390,000 compounds, 0.009% hits | AID 504891; active = well fitted inhibition curve with a large enough effect in the polarisation, with a control signal flat, not every such curve was filed as active; inconclusive = small, poorly fitted or top-dose-only effect, or effect the other way, or a change in a side signal; inactive = no such curve, though single readings can be large or run the other way; the % refers to the polarisation; also: potency is read from the fitted curve at half-maximal effect; % is scaled to controls: 0 for no effect and ±100 for the full control effect
# Target sequence (Q13526 whole entry, looked up): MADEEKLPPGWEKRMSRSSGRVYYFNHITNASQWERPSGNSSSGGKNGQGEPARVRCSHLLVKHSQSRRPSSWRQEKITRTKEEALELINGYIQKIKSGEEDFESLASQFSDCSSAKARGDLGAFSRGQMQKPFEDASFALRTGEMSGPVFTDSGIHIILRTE
# TSHR antag: antagonists of human thyroid stimulating hormone receptor; P16473; TSHR-expressing cells, TSH-stimulated cAMP HTRF, 2 h; active compounds read low; activity change, negative = inhibition, % at 11.5 µM; 330,000 compounds, 0.2% hits; AID 504810;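 active = activity change below a set negative limit, meaning inhibition stronger than a set level, cut at about -70% in these data; inconclusive = activity change between two set negative limits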; also: % is scaled to controls: 0 for no effect and ±100 for the full control effect
#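 Inhibition of cAMP made by TSHR-expressing cells under TSH stimulation (4nM final, EC80; 2 h, 37 deg C) is quantified with a one-step lysis HTRF kit, anti-cAMP cryptate versus cAMP-d2.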
# Numbers without * were called inactive; u = inconclusive; x = no result shown; [ ] = remark or other dose. The list is not random: actives were taken first. Their share in the collection is about 0.63%.
SMILES,TCR act,gsp antagonist,gsp ag,Pin1 inh,TSHR antag
O=C(c1cccc(F)c1)N1CCN(Cc2ccc3c(c2)OCO3)CC1,x,-9.0%,16.1%[15.4 µM],-1.7%,-41.6
COc1ccc(C(=O)c2sc3nc(C)cc(-c4cccs4)c3c2N)cc1,-4.6%[46.1 µM],-15.2%,10µM*,u,32.7
COC(=O)c1c(NS(=O)(=O)c2cccs2)sc2c1CCCC2,-12.5%,22.4µM*,-6.1%,-3.4%,-9.8
COc1cc(/C=N/NC(=O)c2nnn(-c3nonc3N)c2C(C)C)ccc1OCc1ccccc1,1.1%,25.1µM*,-6.6%,3.1%,-18.3
COC(=O)c1cccc(Oc2nc3c(c(=O)n(C)c(=O)n3C)n2Cc2ccc(C)cc2)c1,7.7%,10.3%,7.94µM*,-3.9%,x
C=CCOc1ccc(C2C(C(=O)c3ccco3)=C(O)C(=O)N2Cc2cccnc2)cc1 (centres undefined),x,13.8%,28.2µM*,-0.4%,2.7
CCN(CC)S(=O)(=O)c1cccc(C(=O)Nc2cc(C)on2)c1,-1.3%,50.1µM*,15.9%,-0.5%,-3.0
COc1ccc(N2CCN(C(=O)c3cccc(N4C(=O)C5CC=CC(C)C5C4=O)c3)CC2)cc1 (centres undefined),x,-22.5%,u,-5.5%,23.8
CC1CCN(S(=O)(=O)c2ccc(-c3nnc(SCc4cccnc4)o3)cc2)CC1,-3.1%,4.5%,-30.5%,-0.8%,14.1
CN(c1cccc(NC(=O)c2ccc(N(C)S(=O)(=O)c3ccccc3)cc2)c1)S(C)(=O)=O,1.9%,25.1µM*,-27.8%,1.5%,-27.2
CCC1=C(OC(=O)N(CC)CC)N2C(=O)OC(=NCCc3c[nH]c4ccccc34)[C@]2(Cc2ccccc2)[C@H]2C1=CC[C@H]1C(=O)N(CC(=O)OC)C(=O)[C@H]12,2.7%,u,7.4%,35.3%,4.0
O=C(Cn1cc(/C=N/O)c2ccccc21)N1CCOCC1,11.2%,11.2%,-20.3%,-9.2%,-7.0
CN(c1ccccc1)S(=O)(=O)c1cccc(NC(=O)c2cc(=O)c3ccccc3o2)c1,7.0%,39.8µM*,16.4%,21.4%,u
CCCCCCSc1ccc([C@@H]2[C@H]3C(=O)N(CC)C(=O)[C@H]3[C@]3(C(=O)OC)CCCCN23)cc1OC,8.8%,-10.2%,14.1%,u,-7.1
COc1ccc(/C=C2\CCn3c2nc2cc(C(=O)O)ccc2c3=O)cc1,-3.3%,-23.4%,-19.0%,-4.9%,-17.5
Cc1cccc(C)c1NC(=O)N1CCC(C(=O)c2ccc(F)cc2)CC1,2.2%,-1.2%,2.7%,-3.8%,-78.6*
O=C(C/C=N/OCc1ccc(F)cc1Cl)c1cnc(-c2ccccc2)s1,-10.8%,0.1%,10.3%,25.1%,0.6
O=C(O)C1Cc2ccccc2CN1S(=O)(=O)c1ccc2ccccc2c1 (centres undefined),8.7%,-8.7%,1.9%,-8.2%,6.8
CN(Cc1c(C(=O)N/N=C/c2ccccc2)nnn1-c1nonc1N)c1ccccc1,-3.2%,-11.4%,u,0.1%,2.3
Cc1onc(-c2c(Cl)cccc2Cl)c1COC(=O)c1ccc([N+](=O)[O-])cc1,-4.5%,-18.6%,-7.5%[15.4 µM],-0.5%,-26.4
C/C(CC(=O)Nc1ccc(Cl)cc1C(F)(F)F)=N\NC(N)=S,3.6%,13.7%,-3.1%[15.4 µM],-0.3%,-1.8
COC(=O)C1=C(C)OC(N)=C(C#N)C1c1ccc(OC)c(CSc2ccccn2)c1 (centres undefined),x,50.1µM*,8.2%,7.9%,28.3
CC(C)CCNC(=O)c1ccc2c(c1)ncn2C1CCCC1,-4.2%,7.94µM*,-2.4%[15.4 µM],-5.3%,-7.6
Fc1ccc(NC(=S)N/N=C/c2ccc(F)c(F)c2)cc1,-0.2%,-7.0%,-9.4%[15.4 µM],-0.7%,-2.8
CCCCCOC(=O)C1=C(C)N(C)C(=O)NC1c1cc(Br)c(O)c(OC)c1 (centres undefined),2.1%,7.08µM*,3.8%,11.0%,-6.1
SMILES,TCR act,gsp antagonist,gsp ag,Pin1 inh,TSHR antag
Cc1ccc(S(=O)(=O)NC(=O)Nc2ccc(N(C)C)cc2)cc1,66.7%,u,-140.4%,0.5%,-75.4*
CCCCOC(=O)C1=C(C)N(C)C(=O)NC1c1cc2c(cc1Br)OCO2 (centres undefined),x,x,-21.6%,x,x
COc1ccc(CNC(=O)Cc2nn(C)c(=O)c3ccccc23)cc1,-2.9%,-5.4%[15.4 µM],1.0%,-5.1%,-24.0
Nc1nc(SCC(=O)N2CCN(c3ccccc3)CC2)n[nH]1,7.0%,8.4%,-1.5%,4.9%,0.9
COc1ccc(/C=N/NC(=O)c2nnn(-c3nonc3N)c2-c2cccs2)cc1OC,0.8%,-13.4%,18.4%,9.4%,6.3
Nc1ccn(Cc2cccc(Cl)c2)n1,4.3%,7.8%,1.9%[15.4 µM],2.3%,-3.7
Cc1ccc2[nH]c3c(N4CCN(Cc5ccccc5)CC4)ncnc3c2c1,0.1%,15.8µM*,-13.9%,u,-17.6
CCn1c(SCc2cc(=O)[nH]c3ccccc23)nnc1C1CC1,-10.6%[46.1 µM],-12.5%,14.3%[15.4 µM],1.7%,0.2
O=C(Nc1cccc(NC(=O)c2ccccc2Cl)c1)c1ccc([N+](=O)[O-])o1,-0.8%,39.8µM*,-20.3%,-9.0%,-4.8
COCCCn1c(C(=O)N2CCOCC2)cc2c(=O)n3ccccc3nc21,-7.5%,10.5%,u,0.0%,-0.7
COc1ccc(Cl)cc1C(=O)Nc1ccc(NC(C)=O)cc1,-2.0%,35.5µM*,-13.6%,-1.1%,5.9
O=[N+]([O-])c1ccc(N/N=C/c2sc(N3CCOCC3)nc2-c2ccccc2)c(S(=O)(=O)Nc2ccc(Cl)cc2)c1,-1.0%,-25.4%,u,u,-12.0
COc1ccc(-n2c(=S)[nH]c3cc(C(=O)NCc4ccccc4)ccc3c2=O)c(OC)c1,-15.0%,20µM*,9.1%[15.4 µM],1.8%,-6.8
CC(=O)c1cccc(NC(=O)CCCSc2ccccc2)c1,1.3%,-8.0%,u,-5.0%,-81.4*
Cc1cccc(/C=C/C(=O)c2cc(Br)ccc(=O)c2O)c1,15.5%,u,15.7%,u,-87.8*
CCCSc1nsc(NC(=O)C(c2ccccc2)c2ccccc2)n1,-2.5%,-7.1%,1.6%,19.0%,-80.0*
CC1CCCCC1NC(=O)c1nnc(Cc2ccc(Cl)cc2)o1 (centres undefined),-8.3%,-7.7%,-57.5%,-4.4%,3.4
Cn1nc(CC(=O)NCc2ccc(C(F)(F)F)cc2)c2ccccc2c1=O,x,12.6µM*,-17.0%,3.6%,-22.9
COC(=O)C1=C(C)OC(N)=C(C#N)C1c1ccccc1 (centres undefined),x,-3.8%,1.2%,4.0%,4.6
COCC(C)NC(=O)CSc1nnc(-c2cccc(S(=O)(=O)N3CCCCC3)c2)o1 (centres undefined),-0.6%,11.2µM*,10.0%[15.4 µM],3.8%,-2.2
Cc1ccc(C(C)(C)C)cc1S(=O)(=O)Nc1nc2ccccc2nc1Cl,-23.4%,-5.6%,u,-15.1%,-28.0
O=C(Nc1ccccc1)c1ccc(F)c(S(=O)(=O)N2CCOCC2)c1,x,-30.0%,4.0%,-13.7%,3.6
CC(C)Oc1ccc(C(=O)NCCNC(=O)c2ccco2)cc1,-2.0%,-2.0%,8.2%,0.0%,-94.4*
